Bioassay records from PubChem BioAssay.
TRHR enhancer: allosterically enhances the human TRH receptor | P34981 | TRHR cells, fluo-8 calcium fluorescence, EC20 TRH enhancement | AID 493056 | enhancement, % at 2 µM | hit rate 0.66% among 360,000; in the data active means enhancement above about 30%
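TRHR-expressing cells loaded with fluo-8 calcium dye were read kinetically (ex 480/em 530) during compound addition, then stimulated with an EC20 of TRH (10 nM final). Enhancement of the Gq-mediated intracellular calcium response was scored.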
D1 PAM: potentiators of human D1 dopamine receptor; HEK293 TREx D1 cells, calcium flux, dopamine EC20 potentiation; P21728; hit rate 0.036% among 360,000; potentiation, % at 10 µM; in the data active means potentiation above about 30%
Target sequence (P21728 whole entry, looked up): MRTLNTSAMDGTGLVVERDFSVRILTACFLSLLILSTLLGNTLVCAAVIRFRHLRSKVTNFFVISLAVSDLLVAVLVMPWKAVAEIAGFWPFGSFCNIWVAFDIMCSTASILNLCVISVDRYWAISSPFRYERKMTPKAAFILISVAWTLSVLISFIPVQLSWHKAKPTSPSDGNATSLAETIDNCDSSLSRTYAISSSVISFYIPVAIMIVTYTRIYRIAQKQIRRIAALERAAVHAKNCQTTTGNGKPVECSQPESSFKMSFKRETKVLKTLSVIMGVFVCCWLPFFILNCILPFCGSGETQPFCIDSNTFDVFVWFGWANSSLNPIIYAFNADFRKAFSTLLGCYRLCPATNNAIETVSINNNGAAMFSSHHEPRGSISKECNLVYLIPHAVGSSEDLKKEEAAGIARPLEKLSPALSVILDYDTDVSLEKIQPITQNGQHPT
D1 agonist: agonists of human D1 dopamine receptor. P21728. HEK293 T-REx D1 cells, calcium flux, agonist mode. activation, % at 2 µM. hit rate 1% among 360,000. AID 504660
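Inducible HEK293 T-REx D1 cells, force-coupled to calcium signalling, were plated at 4000 cells/well with tetracycline and held overnight at 30 C. After no-wash calcium dye loading, compound-evoked calcium rise over 180 s flagged agonists.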
TRHR ag: activates the human TRH receptor; P34981; TRHR cells, calcium flux fluo-8, FDSS agonist mode; activation, % at 2 µM; hit rate 0.18% among 360,000; AID 493084
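Fluo-8-loaded TRHR cells; 10 s baseline, compound added, kinetic Ca2+ fluorescence read 1/s, agonist mode.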
USP1-UAF1 inh: USP1/UAF1 (human) deubiquitinase inhibition. recombinant USP1/UAF1, Ub-Rhodamine cleavage fluorescence. Potency, µM (doses to about 57.1 µM), actives largely listed as inhibitors. hit rate 0.23% among 390,000; active means well fitted inhibition curve with a large enough effect; inconclusive means small, poorly fitted or top-dose-only effect; inactive means no such curve, though single readings can be large or run the other way; further: nearly all actives have a fitted effect of over 60% in size
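USP1/UAF1 complex at 1 nM was preincubated with compound for 15 min at room temperature, then Ub-Rho substrate (150nM final) was added. Fluorescence (480/540 nm) was read kinetically, 6 reads every 60 seconds.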
D1 antag: antagonists of human D1 dopamine receptor | P21728 | HEK293 TREx D1 cells, calcium flux, dopamine EC80; active compounds read low | activity change, negative = inhibition, % at 10 µM | hit rate 3.2% among 360,000 | AID 504652; in the data active means activity change below about -30%
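Allosteric or orthosteric antagonism assessed as attenuation of the calcium response to EC80 dopamine, added 180 s after compound, in induced HEK293 Trex D1 cells loaded with no-wash calcium dye.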
A number is an active result; i = inactive; ? = inconclusive; nt = no result given. Shown are actives, neighbours in structure and some others; about 4.4% of the full set was active somewhere. Unless noted, no stated cut-off is given here; in the data, active means activation above about 30%; inactive means the rest.

SMILES | TRHR enhancer | D1 PAM | D1 agonist | TRHR ag | USP1-UAF1 inh | D1 antag
COc1ccccc1/C=C(\C#N)c1nc(-c2cc3ccccc3oc2=O)cs1 | i | i | i | i | ? | i
COc1ccc(CN2CCn3ncc(C(=O)Nc4cccc(C)c4)c3C2=O)cc1 | i | i | i | i | i | i
COc1ccc(-n2c(SCC(=O)Nc3cc(C)cc(C)c3)nc3c(oc4ccccc43)c2=O)cc1 | i | i | i | i | i | i
COc1cccc(NC(=O)c2c(-c3ccc(C)cc3)nnc3ccccc23)c1 | i | i | i | i | i | i
CN(C)c1ccc(/C=C/c2nc3ccccc3c(=O)n2-c2ccc(C(=O)O)cc2)cc1 | 30 | i | 102 | 121 | ? | i
CC1=NNC(=O)/C1=C\c1cn(-c2ccccc2)nc1-c1ccc(F)cc1 | i | i | i | i | ? | -54
O=C(COc1ccc2ccccc2c1Br)N1CCCCC1 | i | i | i | i | i | -32
COc1ccc(C(=O)N/N=C/c2sc(N3CCOCC3)nc2-c2ccccc2)cc1OC | i | i | i | i | i | i
CCn1c2ccccc2c2cc(NC(=O)c3ccc(=O)oc3)ccc21 | i | i | i | i | ? | i
COc1ccc(CNC(=O)c2ccc(CS(=O)Cc3ccccc3Cl)o2)cc1 (configuration not stated) | i | i | i | i | i | i
CSc1nncc(/C(C)=N\Nc2cccc(C)c2)n1 | i | i | i | i | i | i
COc1nnc(-c2ccc(N3CCCCC3)c(NC(=O)c3ccc(Cl)cc3)c2)c2ccccc12 | 39.2 | i | i | i | i | i
CCC(C)(C)NC(=O)CN(C(=O)c1snc(C(N)=O)c1N)c1ccc2nc(C)sc2c1 | i | i | i | i | i | -55
CCOc1ccccc1NC(=O)CSc1ncc(S(=O)(=O)c2ccc(C)c(C)c2)c(N)n1 | i | i | i | i | i | i
CN(Cc1ccc(OC(F)F)cc1)C(=O)c1ccc(S(=O)(=O)N(C)c2ccccc2)cc1 | i | i | i | i | i | -39.8
Cc1ccc(Cn2c(=O)n(Cc3ccccc3Cl)c(=O)c3cccnc32)cc1 | i | i | i | i | i | i
COC(=O)c1ccc(Nc2nc(-c3ccccc3Cl)nc3ccccc23)cc1 | i | i | i | i | i | i
CN1C(=O)C(C)(C)c2cc(S(=O)(=O)N3CCCCCC3)ccc21 | i | i | i | i | i | i
COc1cc(C)ccc1OCCCCOc1ccccc1C(C)=O | i | i | i | i | i | -49
Cc1ccc(OCCn2c(Br)nc3c2c(=O)n(C)c(=O)n3C)cc1 | i | i | i | i | i | -33
COc1ccc(-c2nc(C#N)c(NCc3ccccc3Cl)o2)cc1 | i | i | i | i | i | i
COc1ccccc1OCCCCn1c(C2CC(=O)N(c3ccccc3Cl)C2)nc2ccccc21 (configuration not stated) | i | i | 37 | i | i | i
CCCC(=O)NCc1ccc2c(c1)cc(C)n2C | i | i | i | i | i | i
COc1ccc(OC)c(NC(=O)Nc2ccc(Cl)cc2)c1 | i | i | i | i | i | -43
CN(C)S(=O)(=O)Oc1ccsc1C(=O)Nc1ccc(Br)cc1 | i | i | i | i | ? | i
SMILES | TRHR enhancer | D1 PAM | D1 agonist | TRHR ag | USP1-UAF1 inh | D1 antag
COc1ccc(S(=O)(=O)N2CCC(N3CCCCC3)CC2)cc1 | i | i | i | i | i | i
O=C(C1CCCO1)N1N=C(c2ccc(Br)cc2)CC1c1ccco1 (configuration not stated) | i | i | i | i | i | -71
Cc1nc2c(-c3ccc(F)cc3)c(C)nn2c(C)c1CCC(=O)Nc1ccccc1 | i | i | i | i | i | i
CCc1c(C2(O)CCCCC2)[nH]c2cc(C(F)(F)F)ccc12 | i | i | 32 | i | i | i
COc1ccc(-c2noc(N3CCC(C(=O)NC(C)c4ccccc4)CC3)n2)cc1 (configuration not stated) | i | i | i | i | i | -35
Cc1cc2c(s1)c1cnn(Cc3ccc(F)cc3Cl)c(=O)c1n2C | i | i | i | i | nt | i
Cc1cc2c3ccccc3ncn2n1 | i | i | i | i | i | -39
